Experimental data as given in PubChem BioAssay (NCATS).
Results filed as inconclusive are left out. The source made the active and inactive calls. Calls come from the whole dose curve; as a rule, active = well fitted inhibition curve with a large enough effect; inconclusive = small, poorly fitted or top-dose-only effect; inactive = flat fitted curve, though single readings scatter.

system: Zika virus NS2B-NS3 protease; test: Primary screen GU AMC qHTS for Zika virus inhibitors (AID 1347154); conditions: Zika NS2B-NS3 unlinked protease, AMC fluorogenic substrate; series mostly up to 54.1 µM; activity change, negative = inhibition: at the top concentration;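 note: 0% = no-inhibitor control and -100% = no-enzyme control; nearly all actives have a fitted effect of over 70% in size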
In short: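 Fluorogenic AMC-substrate cleavage by noncovalent NS2B-NS3 protease complex (25 nM, pH 8.0 Tris buffer with Tween 20) followed for 15 minutes at room temperature (~20% conversion). Percent inhibition from ex340/em450 signal change, fitted by 4-parameter Hill equation.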

Structure (SMILES)	Potency	activity change, negative = inhibition
CCCCC1=NC2(CCCC2)C(=O)N1Cc1ccc(-c2ccccc2-c2nn[nH]n2)cc1	inactive	–
CC(=O)Oc1ccc(C(c2ccc(OC(C)=O)cc2)c2ccccn2)cc1	–	-5.57% (inactive)
CCCC(=O)Nc1ccc(OCC(O)CNC(C)C)c(C(C)=O)c1 (centres undefined)	–	-7.2% (inactive)
CC(C)(C)NC(=O)[C@@H]1CN(Cc2cccnc2)CCN1C[C@@H](O)C[C@@H](Cc1ccccc1)C(=O)N[C@H]1c2ccccc2C[C@H]1O	–	-0.693% (inactive)
Cc1c(C(C)C)c(=O)n(-c2ccccc2)n1C	–	-2.41% (inactive)
O=C(CCN1CCC(c2ccccc2)C1)c1ccc2c(c1)OCCO2 (centres undefined)	–	1.26% (inactive)
O=c1c(-c2ccccc2)c1-c1ccccc1	–	-0.195% (inactive)
OC[C@H]1O[C@@H](n2cnc3c(=S)nc[nH]c32)[C@H](O)[C@@H]1O	–	-0.86% (inactive)
O=C(COc1ccc(Cl)cc1)N1CCN(Cc2ccc3c(c2)OCO3)CC1	–	5.99% (inactive)
C[C@@H]1C[C@H]2[C@@H]3C[C@H](F)C4=CC(=O)C(Cl)=C[C@]4(C)[C@@]3(F)[C@@H](O)C[C@]2(C)[C@@]1(O)C(=O)CO	–	-0.0967% (inactive)
COC(=O)C1=C(C)NC(C)=C(C(=O)O[C@@H]2CCCN(Cc3ccccc3)C2)[C@@H]1c1cccc([N+](=O)[O-])c1	–	-13.5% (inactive)
CC(=O)OCC(=O)[C@@]12OC(C)(C)O[C@@H]1C[C@H]1[C@@H]3C[C@H](F)C4=CC(=O)C=C[C@]4(C)[C@@]3(F)[C@@H](O)C[C@@]12C	–	-3.14% (inactive)
CC/C(=C(/CC)c1ccc(O)cc1)c1ccc(O)cc1	–	-11.2% (inactive)
CC(=O)O[C@]1(C(C)=O)CC[C@H]2[C@@H]3C[C@H](C)C4=CC(=O)CC[C@]4(C)[C@H]3CC[C@@]21C	–	-7.88% (inactive)
NC[C@H]1O[C@H](O[C@H]2[C@H](O[C@@H]3O[C@H](CO)[C@@H](O)[C@H]3O)C(O)[C@H](N)C[C@@H]2N)[C@H](N)[C@@H](O)[C@@H]1O (some centres undefined)	–	-1.02% [at 6.83 µM] (inactive)
C[C@H]1C[C@H]2[C@@H]3CCC4=CC(=O)C=C[C@]4(C)[C@@]3(Cl)[C@@H](O)C[C@]2(C)[C@@]1(O)C(=O)CO	–	-18.9% (inactive)
CCN(CC)CCOC(=O)C(c1ccccc1)C1CCCCC1 (centres undefined)	–	-13% (inactive)
CC(C)=CCC1C(=O)N(c2ccccc2)N(c2ccccc2)C1=O	–	-6.09% (inactive)
O=C1OCCN1/N=C/c1ccc([N+](=O)[O-])o1	–	-7.89% (inactive)
CC(=O)Oc1ccc2c(c1)CC[C@@H]1[C@@H]2CC[C@]2(C)[C@@H](O)CC[C@@H]12	–	-4.55% (inactive)

Structure (SMILES)	Potency	activity change, negative = inhibition
C=CCc1ccc(O)c(OC)c1	–	-3.71% (inactive)
CC1=C(C(=O)O)N2C(=O)[C@@H](NC(=O)[C@H](N)c3ccc(O)cc3)[C@H]2SC1	–	-7.8% (inactive)
CC(=O)OCC(=O)[C@@]1(O)CC[C@H]2[C@@H]3CCC4=CC(=O)C=C[C@]4(C)[C@H]3[C@@H](O)C[C@@]21C	–	5.81% (inactive)
CC(=O)N/N=C/c1ccc([N+](=O)[O-])o1	–	0.683% (inactive)
O=c1[nH]c(=O)n([C@H]2CCCO2)cc1F	–	6.61% (inactive)
COc1cccc(OC)c1C(=O)N[C@@H]1C(=O)N2[C@@H]1SC(C)(C)[C@@H]2C(=O)O	–	-3.63% (inactive)
COc1cc(C(=S)N2CCOCC2)cc(OC)c1OC	–	3.69% (inactive)
Oc1c(I)cc(I)c2cccnc12	–	-2.13% (inactive)
Nc1ccc(C(=O)Nc2ccccc2N)cc1	–	-5.85% (inactive)
CCCCN1CCCC1C(=O)Nc1c(C)cc(C)cc1C (centres undefined)	–	-2.77% (inactive)
NCCC(O)(P(=O)(O)O)P(=O)(O)O	–	-2.06% (inactive)
Cc1onc(-c2c(Cl)cccc2Cl)c1C(=O)N[C@@H]1C(=O)N2[C@@H]1SC(C)(C)[C@@H]2C(=O)O	–	-6.66% (inactive)
CCCSS/C(CCO)=C(\C)N(C=O)Cc1cnc(C)nc1N	–	3.24% (inactive)
Nc1ccc(/C=C/c2ccc(N)cc2S(=O)(=O)O)c(S(=O)(=O)O)c1	–	-4.58% [at 0.59 µM] (inactive)
CN1CCN(C(c2ccccc2)c2ccccc2)CC1	–	1.75% (inactive)
OC[C@@H](O)[C@@H](O[C@@H]1O[C@H](CO)[C@H](O)[C@H](O)[C@H]1O)[C@H](O)[C@@H](O)CO	–	-2.81% (inactive)
O=C(O)CNC(=O)c1ccccc1	–	0.579% (inactive)
CC1(C)O[C@@H]2C[C@H]3[C@@H]4C[C@H](F)C5=CC(=O)CC[C@]5(C)[C@H]4[C@@H](O)C[C@]3(C)[C@]2(C(=O)CO)O1	–	-8.1% (inactive)
OC[C@H]1O[C@H](O[C@]2(CCl)O[C@H](CCl)[C@@H](O)[C@@H]2O)[C@H](O)[C@@H](O)[C@H]1Cl	–	-6.73% (inactive)
